Measured values published in the OligoGym collection.

What follows are sequences tested against C19orf48 (assay: pooled miR-30 sensor sort-seq; sequence = guide strand). Conditions: shRNA.
Also: reference of the scale not given here.

Sequence	sensor-assay potency score (higher = more potent)
TCTCCTGGGTGTGTGGCTCAGC	-0.768
CCACTTATCCACCTTCTCCTGG	-1.46
TGGAGCACCAGGCCAGGCGGTG	-1.89
TTCTGGCCTGCTTCACCCCTGG	-0.772
TGTCCTTGAGAGCCAGGCCCAG	-1.6

Each sequence was assayed against C19orf61 in the same assay as above. Conditions: shRNA.

Sequence	sensor-assay potency score (higher = more potent)
TCATCCACCAACTTGATGCTGT	0.069
TTGGGTAATAAAGAAGTCGATG	-0.372
TTGGCTGACAACAATGACATGA	0.194
TTTGCGGTCATTATTGATGAGA	-1.14
TAAAGAGCTCTCCAGACCCTGC	-0.972
TCTGCTGTCTGCAGGAACCTGT	-0.731
TTGCATTGTAACATGGACAGAG	0.588
TTCTGCATGACGGAAGTGCTTG	-0.495
TTCTTCTCGGTGAGGATCGTGT	-0.682
TAAGTTGACCTCAGAGTCCAGG	-0.418
TTGACCGCTCTGCTGGAGGTTT	-0.879
TTCTCGGTGAGGATCGTGTGTG	-0.797

These sequences were tested against C1GALT1C1 in the same assay as above. Conditions: shRNA.

Sequence	sensor-assay potency score (higher = more potent)
TTTATCTTCAGATATCTTCCAA	0.63
TATCTTCTTTGTTAGGAGCTTG	-0.577
TATCTGAACAACAGCCTTCTAC	-0.664
TACATCATCACATGCATCTGAT	-0.0617
TTATCTTCAGATATCTTCCAAA	-0.897
TTTGGTATTAAATACATCTTTT	-0.97
TTTTCAATGATAGCAAACGTAG	-1.07
TAAGTCTTTTCATTGATTCTAC	-0.486
TTAATTGACTCAAACACTTTAA	-1.19
ATAATGACAACACACGTCCTAT	-0.903
TTTTCATTGATTCTACACTTAA	-1.52
TTTGTTAGGAGCTTGTAGGTGA	0.841

The sequences below were run against C1QL1 in the same assay as above. Conditions: shRNA.

Sequence	sensor-assay potency score (higher = more potent)
TCAAACTTGAGTACCTCGTAAC	-0.701
TATAACTTTGGTCAGACGGGGC	-0.517
TCCAGGTGCAGGATCACGCTGT	-0.765
TTTGCCTCCATCCAGCTTGATG	-1.62
TTGAGTACCTCGTAACCCTCGT	-0.551
TTGCACGTAAACTTGCCGCTGG	0.439
TATTTGTTGCTGTTGCCGCCGT	-0.708
TAGGGGTCGCACACCATGCGGC	-0.617
TGCAGGATCACGCTGTTGCTGG	-1.19
TTTGTTGCTGTTGCCGCCGTGT	-0.647
TAGGTGAAAAAGTAGGTGCCGG	-0.205
